In the library only some 4.1% were active in any assay of this set; here they are far more common.
MEKK2mut PB1 HTS: MEK5 binding signal on mutant MEKK2 PB1, primary screen, biochemical, multiplex bead flow cytometry, Alexa488-MEK5 | Alexa488-MEK5 binding to MEKK2 mutant | actives 0.35% (n = 290,000) | AID 1530, 2009 | percent response, % at 10 µM; in the data active means percent response above about 24%, passing the limit was not always enough
SUMO Mot1 rescue: yeast Mot1-301 growth rescue at high temperature, primary screen, SUMOylation pathway inhibitor project, S. cerevisiae, ATP luminescence, 38.5C | S. cerevisiae Mot1-301 growth rescue; percent above DMSO median, 100 means doubled | growth rescue, % at 18.8 µM | actives 1% (n = 320,000) | AID 2716, 2010;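 active means every valid replicate shows activation above 250% relative to neutral control wells; inactive means the rest, any valid replicate at or below 250%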;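 further: OY570 slx delta 5 strain wells were the positive control but not used for scaling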
CHT allo act: CHT positive allosteric modulators, primary screen, cell-based, membrane potential dye, choline EC20; actives 0.49% (n = 310,000); High affinity choline transporter 1 (Homo sapiens), Q9GZV3; B-score at 10 µM; AID 488977, 2010; CHT-expressing cells; active compounds read high; LV-AA mutant CHT in HEK293 cells;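 active means initial fluorescence not abnormally high and integrated response B-score, plate-corrected, over 3 SD above library mean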
Target sequence (Q9GZV3 whole entry, looked up): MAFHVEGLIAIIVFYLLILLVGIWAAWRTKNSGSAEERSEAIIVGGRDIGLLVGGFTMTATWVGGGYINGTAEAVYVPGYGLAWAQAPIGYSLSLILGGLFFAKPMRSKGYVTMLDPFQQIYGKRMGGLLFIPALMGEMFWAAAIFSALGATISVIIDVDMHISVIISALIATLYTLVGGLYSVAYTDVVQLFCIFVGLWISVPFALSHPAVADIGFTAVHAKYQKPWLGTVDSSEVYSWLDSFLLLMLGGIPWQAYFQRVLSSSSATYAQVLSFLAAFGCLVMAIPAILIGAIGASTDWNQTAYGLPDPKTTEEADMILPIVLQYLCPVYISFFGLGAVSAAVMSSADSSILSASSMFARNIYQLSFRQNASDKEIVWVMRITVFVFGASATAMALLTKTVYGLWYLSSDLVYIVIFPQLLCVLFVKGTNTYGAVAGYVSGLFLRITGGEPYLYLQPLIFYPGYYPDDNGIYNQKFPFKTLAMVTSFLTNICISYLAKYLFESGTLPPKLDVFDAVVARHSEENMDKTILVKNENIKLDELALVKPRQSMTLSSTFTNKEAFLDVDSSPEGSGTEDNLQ
MEKK2 WT-MEK5: modulators of MEK5 binding to wildtype MEKK2, primary screen, biochemical, multiplex bead flow cytometry, Alexa488-MEK5; Mitogen-activated protein kinase kinase kinase 2 (Homo sapiens), Q9Y2U5; Alexa488-MEK5 binding to MEKK2 WT; actives lie on both sides; binding response (% of control), % at 10 µM; actives 1.1% (n = 290,000); AID 1531, 2009; in the data active means binding response below about 67% or above about 130%
MEKK3 PB1 HTS: modulators of MEKK3-MEK5 PB1 binding, primary screen, biochemical, wildtype MEKK3, multiplex bead flow cytometry, Alexa488-MEK5. Mitogen-activated protein kinase kinase kinase 3 (Homo sapiens), Q99759. bead-based flow cytometry, Alexa488-MEK5 binding to MEKK3; actives lie on both sides; 0 = blocked by unlabeled MEK5, 100 = vehicle. binding response (% of control), % at 10 µM. actives 1.4% (n = 290,000);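 active means binding response more than 3 SD above or below the average of its plate-row segment, actives on both sides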;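 further: Alexa488 bead fluorescence after subtracting the streptavidin-only scavenger bead signal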
CHT inh: inhibitors of human choline transporter CHT. CHT-expressing cells, membrane potential dye, choline response; active compounds read low. B-score at 10 µM. actives 0.86% (n = 310,000);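 active means B-score over 3 SD under the library average, and starting fluorescence ratio not unusually high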;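 further: choline stimulus applied at its EC90 after an EC20 pre-addition; B-score computed on integrated fluorescence ratio after choline addition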
MEKK2wt confirm: modulators of MEK5 binding to wildtype MEKK2, confirmation, biochemical, single concentration, multiplex bead flow cytometry; shares compounds with MEKK3 PB1 HTS; Alexa488-MEK5 binding to MEKK2 WT; actives lie on both sides; binding response (% of control), % at 10 µM; actives 2.4% (n = 5,900); AID 1892, 2009; in the data active means binding response below about 16% or above about 210%; inactive means in between
MEKK2mut-MEK5: mutant MEKK2 PB1-MEK5 binding signal retest – biochemical, single concentration, multiplex bead flow cytometry, confirmation. AID 1893, 2009. actives 2% (n = 5,900). shares compounds with MEKK3 PB1 HTS. percent response, % at 10 µM. Alexa488-MEK5 binding to MEKK2 mutant; in the data active means percent response mostly above about 71%, no sharp cut-off; inactive means mostly below about 38%;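 further: higher means compound restores mutant binding toward wildtype level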
MEKK3 confirm: MEKK3 wild-type PB1 binding to MEK5, inhibitors, confirmation, biochemical, bead multiplex flow cytometry, single concentration, wildtype; AID 1894, 2009; shares compounds with MEKK3 PB1 HTS; binding response (% of control), % at 10 µM; actives 1.8% (n = 5,900); Alexa488-MEK5 binding to MEKK3; active compounds read low;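 active means binding response below 72% of control, or above a set upper limit, though filed actives all read lower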;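 further: 100% = DMSO only wells and 0% = binding blocked by excess unlabeled MEK5; lower values mean stronger disruption of MEK5 binding to MEKK3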
Numbers without * were called inactive; i = inactive; x = no result shown; + = active, no number; [ ] = remark or other dose.

SMILES	MEKK2mut PB1 HTS	SUMO Mot1 rescue	CHT allo act	MEKK2 WT-MEK5	MEKK3 PB1 HTS	CHT inh	MEKK2wt confirm	MEKK2mut-MEK5	MEKK3 confirm
CCCCN(CCCNC(=O)c1ccc2nc(N3CCOCC3)sc2c1)Cc1ccccc1	20	110	i	158*	105	i	167	37	109
O=C(NNC1=NCCN1Cc1ccccc1)c1cccc(C(F)(F)F)c1	25	-6	i	128	128*	i	99	-2	96
Cc1ccc(/C=C(\C#N)C(=O)NC(C)c2ccccc2)o1 (stereo not drawn)	3	2	i	107	109	i	x	x	x
CCC(c1nnnn1Cc1cccs1)N1CCN(C(=O)c2ccco2)CC1 (stereo not drawn)	-13	-1	i	-1.0*[inhibitor]	0.0*[inhibitor]	i	96	2	102
O=C(NNC(=O)c1cccs1)c1ccc(Cl)c(Cl)c1	2	161	i	109	149*	i	97	-2	97
COc1cc2c(cc1NC(=S)Nc1cccc3ccccc13)oc1ccccc12	-3	0	i	92	99	i	x	x	x
COc1cc(O)c(C(CC(=O)N2CCN(c3ccccc3)CC2)c2ccc3c(c2)OCO3)c(OC)c1 (stereo not drawn)	0	-7	i	153*	130*	i	100	-7	104
Cc1ccc2sc(N(CCCN(C)C)C(=O)CN3C(=O)c4ccccc4C3=O)nc2c1C	33	x	i	150*	106	i	132	13	101
CS(=O)(=O)c1ccc2nc(NC(=O)CN3C(=O)C4CC=CCC4C3=O)sc2c1 (stereo not drawn)	5	169	i	115	138*	i	105	-3	101
CN(C)c1nc(N/N=C/c2ccccc2O)nc(Nc2ccc(F)cc2)n1	23	13	i	140*	110	i	108	-8	104
Cc1ccc(CNC(=O)C(=O)NCC2OCCN2C(=O)c2cccs2)cc1 (stereo not drawn)	0	-21	i	103	135*	i	104	2	105
CCOc1ccc2nc(NCCCNS(=O)(=O)c3ccc(C)cc3)c(C#N)cc2c1	4	265	i	94	130*	i	97	0	105
Cc1ccc2cccc(S(=O)(=O)NC3CCS(=O)(=O)C3)c2n1 (stereo not drawn)	-26	-25	i	-1.0*[inhibitor]	2.0*[inhibitor]	i	107	9	110
Nc1c2c(nc3ccccc13)N(c1ccccc1)CC2	-1	-6	i	103	102	i	x	x	x
Cc1sc(NC(=O)CSc2nnc(C)c(=O)[nH]2)c(C#N)c1C	-4	0	i	96	95	i	x	x	x
Cc1cc(C(F)F)n2nc(C(=O)Nc3sc4c(c3C#N)CCC4)nc2n1	-4	-1	i	95	95	i	x	x	x
COC(=O)c1c(C)oc(C)c1S(=O)(=O)N(Cc1ccccc1)C(C)C	28	10	i	134	129*	i	-2.0*[inhibitor]	-4	99
Cc1ccc(C)c(OCCC(=O)NCCc2ccc(F)cc2)c1	-7	-8	i	94	96	i	x	x	x
Cc1nc(N)sc1C(=O)N/N=C/c1ccco1	1	-11	i	105	131*	i	101	5	104
Cc1ccc(NC2=NCC(=O)N2Cc2ccccc2)c(C)c1	-5	-3	i	103	101	i	x	x	x
CC(=O)Nc1ccc(NC(=O)c2c(-c3ccccc3Cl)noc2C)c(C)c1	0	-1	i	99	102	i	x	x	x
Cc1ccc(N2CC(C(=O)Nc3nnc(C)s3)CC2=O)cc1 (stereo not drawn)	4	-4	i	109	108	i	x	x	x
CCn1c(SCC(=O)N=Nc2c(O)[nH]c3ccccc23)nnc1-c1ccc(C(C)(C)C)cc1	1	5	i	111	132*	i	99	-3	99
COC(=O)c1cc(C(C)=O)c(C)[nH]c1=O	1	-1	i	112	128*	i	96	-3	98
O=C(CSc1nc2c(c(=O)n1-c1ccc(Cl)cc1)SCC2)NCC1CCCO1 (stereo not drawn)	x	-10	i	x	x	i	x	x	x
SMILES	MEKK2mut PB1 HTS	SUMO Mot1 rescue	CHT allo act	MEKK2 WT-MEK5	MEKK3 PB1 HTS	CHT inh	MEKK2wt confirm	MEKK2mut-MEK5	MEKK3 confirm
Cc1cccc(C)c1NC(=O)NN=C1CCCCC1	1	11	i	101	100	i	x	x	x
C=CCN(c1ccccc1OC)S(=O)(=O)c1cccc(C(=O)OCC(=O)c2c[nH]c3ccccc23)c1	0	-4	i	119	138*	i	115	0	103
Cn1c(SCC(=O)N/N=C/C=C/c2ccco2)nc2ccccc21	0	114	i	97	96	i	x	x	x
COc1ccc(NS(=O)(=O)c2cccc(C(=O)N3CCN(c4ccccc4O)CC3)c2)cc1	x	-6	i	x	x	i	x	x	x
COC(=O)c1ccc(OCC(O)CN(CC(C)C)CC(C)C)cc1 (stereo not drawn)	3	29	i	96	97	i	x	x	x
COC(=O)c1cccc(C23CC4(C2)[C@H](CN(Cc2cccnc2)[C@@H]4c2ccccc2)C3c2ccccc2)c1 (stereo partly drawn)	4	376	i	103	105	i	x	x	x
Clc1cccc(CN2CCC(Cc3ccccc3)CC2)c1	5	56	i	112	104	i	x	x	x
COc1ccccc1CCNC(=O)c1cccc(S(=O)(=O)NCc2ccccc2)c1	x	13	i	x	x	i	x	x	x
CCOc1ccccc1NC(=O)CSc1nc2nc(-c3cccs3)cc(C(F)(F)F)c2c(=O)[nH]1	-30	6	i	59*[inhibitor]	73*[inhibitor]	i	94	-8	98
OC(COC(c1ccc(Cl)cc1)c1ccc(Cl)cc1)CN1CCCC1 (stereo not drawn)	14	27	i	140*	105	i	126	20	102
CCOC(=O)c1ccc(N2CN(CCc3ccccc3)CNC2=S)cc1	-1	-26	i	95	99	i	x	x	x
